Structures are written as SMILES. Records with an inconclusive call do not appear. Where a call stands in place of a potency, no number is given. The source made the active and inactive calls. Calls follow the shape of the dose curve; as a rule, active = well fitted cell-killing curve with a large enough effect; inconclusive = small, poorly fitted or top-dose-only effect; inactive = flat fitted curve, though single readings scatter.

The experiment is described as follows: Cell Viability - LYMP2-023 (AID 975). Also: nearly all actives have a fitted effect of over 55% in size. As to conditions: LYMP2-023 lymphoblastoid cell viability; series mostly up to 92.2 µM. The text has this: NIH Chemical Genomics Center [NCGC]
NIH Molecular Libraries Screening Centers Network [MLSCN]
National Institutes of Environmental Health Sciences [NIEHS]
National Toxicology Program [NTP]
We have developed a 1536-well cell-based assay for quantitative high throughput screening (qHTS) against a number of cell lines to determine in vitro cytotoxicity of small molecules. This particular assay uses a human lymphoblastoid cell line (LYMP2-023) purchased from Coriell Institute for Medical Research.
NCGC Assay Protocol Summary:
The CellTiter-Glo luminescent cell viability assay (Promega) is a homogeneous method to measure the number of viable cells in culture. The end point readout of this assay is based on quantitation of intracellular ATP, an indicator of metabolic activity, using the luciferase reaction. Luciferase catalyzes the oxidation of beetle Luciferin to oxyluciferin and light in the presence of ATP. The luminescent signal is proportional to amount of ATP present.
Using the CellTiter-Glo luminescent cell viability assay, the amount of cellular ATP was measured in the lymphoblastoid cell line with complete culture medium following compound treatment for 24 hours. The assay was performed in opaque white Kalypsys 1536-well plates. In the screen, tetraoctylammonium bromide was used as positive control. Library compounds were measured for their ability to cause acute toxicity in the cell line, as reflected by a decrease in intracellular ATP levels, in a concentration-dependent manner. […] AC50 values were determined from concentration-response data modeled with the standard Hill equation.
qHTS protocol for CellTiter Glo lymphoblastoid cellular assay
[Step] [Parameter] [Value] [Description]
1. Reagent; 5 uL; 2500 lymphoblastoid cells/well
2. Time; 5 hr; 37 C incubation
4. Controls; 23 nL; Tetraoctylammonium bromide 6.4pM to 92 uM
5. Time; 24 hr; 37 C incubation
6. Reagent; 5 uL; CellTiter Glo reagent
7. Time; 30 min; Room Temperature
8. Detection; Luminescence; Viewlux plate reader
Keywords: cell viability, cytotoxicity, lymphoblastoid cell line, luminescence, NTPHTS, NTPHTS_NCGC, NIEHS, DSSTox, MLSMR, MLSCN, NIH Roadmap, qHTS, NCGC
Regarding `CCOCCO`, the Potency result was “inactive”.

Take `COC(=O)CCCC(=O)OC`: the Potency result is “inactive”.

Regarding `O=C(Cl)c1c(Cl)cccc1Cl`, the Potency result was “inactive”.

Consider `ClC/C=C/CCl`, for which the Potency entry is “inactive”.

`Clc1ccccn1`: the Potency entry was “inactive”.

On to `c1ccc2n[nH]nc2c1`, for which the Potency result was “inactive”.

For `Cc1cc(C(=O)O)ccc1[N+](=O)[O-]`, the Potency result was “inactive”.

`CNC(=O)N(c1ccccc1)c1ccccc1`: the Potency result was “inactive”.

Consider `CC(C=O)Cc1ccc(C(C)(C)C)cc1` (stereo not given), for which the Potency entry is “inactive”.

Turning to `CCCCC(CC)COCC1CO1` (stereo not given), the Potency result is “inactive”.

For `CCCC(C)CO` (stereo not given), the Potency result is “inactive”.

As to `O=C(O)c1c(Cl)cccc1Cl`, the Potency result is “inactive”.

On to `ClCCl`, for which the Potency result is “inactive”.

Regarding `Nc1nc(-c2ccccc2)cs1`, the Potency result is “inactive”.

For the compound `C/C=C1\CC2C=CC1C2` (stereo not given), the Potency entry is “inactive”.

With `CC1CCCO1` (stereo not given), the Potency entry was “inactive”.

As to `N#CCc1ccccc1[N+](=O)[O-]`, the Potency entry is “inactive”.

For `CC(=O)c1ccccc1[N+](=O)[O-]`, the Potency result was “inactive”.

As to `C/C(C=O)=C/c1ccccc1`, the Potency result was “inactive”.

As to `CCNc1ccccc1`, the Potency result is “inactive”.

Regarding `C=CC(=O)NC(C)C`, the Potency result is “inactive”.

With `Nc1cccc(C(F)(F)F)c1`, the Potency result is “inactive”.

Take `O=Cc1ccc(CO)o1`: the Potency result was “inactive”.

On to `Cc1cc(C)c(N)cc1C`, for which the Potency result was “inactive”.

For `C=C(C)C(=O)OCCCCCC`, the Potency entry is “inactive”.

In the case of `Cc1ccccc1C#N`, the Potency result was “inactive”.

For the compound `Nc1cc(Cl)c([N+](=O)[O-])cc1O`, the Potency entry is “inactive”.

In the case of `CN(C)CCCCl`, the Potency entry is “inactive”.

As to `Cc1ccc2nc(-c3ccc(N)cc3)sc2c1S(=O)(=O)O`, the Potency result is “inactive”.

As to `CC(=O)c1ccc([N+](=O)[O-])cc1`, the Potency entry is “inactive”.

Take `OC1CCCC1`: the Potency result was “inactive”.

Take `CC(=O)c1nccs1`: the Potency entry is “inactive”.

With `CC(C)CCOC(=O)/C=C/c1ccccc1`, the Potency entry is “inactive”.

As to `O=C(O)c1cccc([N+](=O)[O-])c1`, the Potency result is “inactive”.

On to `C=C(C)C(=O)OCCCCCCCCCC`, for which the Potency result was “inactive”.

On to `C=C(C)C(=O)OCC(C)C`, for which the Potency entry is “inactive”.

As for `Cc1cccc2ccccc12`, the Potency entry was “inactive”.

In the case of `Cc1cccc(C)c1`, the Potency entry is “inactive”.

Regarding `Cc1nc2ccc(Cl)cc2[nH]1`, the Potency result was “inactive”.

`Cc1ccc(CO)cc1`: the Potency result is “inactive”.

The values are drawn from PubChem BioAssay (NCATS).
